In PubChem BioAssay (NCATS):
Records with an inconclusive call do not appear. Where a call stands in place of a potency, no number is given. Active and inactive are the calls of the source. The call rests on the fitted dose curve; in most records, active means well fitted cell-killing curve with a large enough effect; inconclusive means small, poorly fitted or top-dose-only effect; inactive means no such curve, though single readings can be large or run the other way.

assay: qHTS of pediatric cancer cell lines to identify multiple opportunities for drug repurposing: Primary screen for Rh30 cells (AID 1347107); conditions: Rh30 rhabdomyosarcoma viability, CellTiter-Glo luminescence, 48 h; series mostly up to 46 µM; further: nearly all actives have a fitted effect of over 75% in size
Excerpt: Drug repurposing or repositioning has been offered as a strategy for drug development in oncology programs. This approach has special potential for childhood cancers and other rare or orphan diseases, where the expected return on new drug development has been a disincentive to pharmaceuticals.
In this project we exploit the poly-pharmacology of drugs to discover new indications via phenotypic screening of a panel of 19 well-characterized cell lines derived from solid tumors seen in children and adolescents. The goal is to identify approved drugs with previously unrecognized anticancer properties that has the potential to reveal new mechanisms and biological processes involved in carcinogenesis or drug resistance. We employed a titration-based paradigm (quantitative high-throughput screening or qHTS), where all compounds were tested at multiple concentrations for their effect on cell viability. Concentration-response curves (CRCs) were derived directly from the primary screen, and both potency and efficacy values were used to identify compounds with robust bioactivity profiles. We screened the NIH Chemical Genomics Center (NCGC) Pharmaceutical Collection (NPC) and Mechanism Interrogation Plate (MIPE) small molecule collections of approved and investigational compounds against these cell lines; and measured metabolically active cells after 48 hours of compound treatment as a proxy for cell viability.
Assay Submitter: Nathalia J. Martinez, National Center for Advancing Translational Sciences, National Institutes of Health, Rockville, MD, USA; email: natalia.martinez@nih.gov
[1] Shen, M et al. Quantitative high-throughput phenotypic screening of pediatric cancer cell lines identifies multiple opportunities for drug repurposing. Oncotarget 2017 Dec 19;9(4):4758-4772. PMID 29435139.
The cells were obtained from University of North Carolina (UNC), Pediatric Preclinical Testing Program (PPT), and Coriell Institute (CI).
qHTS cell viability assay:
Cells were assayed in growth media at a density of 500-1,000 cells/well. Five microliters of cells were dispensed into 1,536-well, white, solid-bottom, TC-treated plates (Greiner Bio One) using a multidrop dispenser and incubated at 37 degrees C, 5% CO2, under a humidified atmosphere for 5 hours. Twenty-three nanoliters of compounds and controls (neutral control DMSO or positive control bortezomib at final concentration of 2.3 µM) were subsequently transferred by Kalypsys pintool. For primary screens, the MIPE collection was tested at 11-point dilutions (final concentrations range from 0.78 nM to 46 µM) and the NPC collection at 8-point dilutions (final concentrations range from 0.59 nM to 46 µM). Compounds tested in follow-up screens were assayed at 11-point dilutions. Cells were incubated for 48 hours, followed by addition of 3 µL of CellTiter-Glo (Promega). After a 15 min incubation at room temperature, samples were analyzed for luminescence intensity using a ViewLux High-throughput CCD imager equipped with clear filters.

SMILES	Potency
Clc1ccc2c(N3CCN(CCCN4CCN(c5ccnc6cc(Cl)ccc56)CC4)CC3)ccnc2c1	inactive
CN(C)CCc1c[nH]c2ccc(Cn3cncn3)cc12	inactive
Cc1cc(=O)oc2cc(O)ccc12	inactive
Nc1ncn([C@H]2C[C@H](O)[C@@H](CO)O2)c(=O)n1	inactive
CCCCc1ccc2nc(NC(=O)OC)[nH]c2c1	inactive
COCCCN1CCC(NC(=O)c2cc(Cl)c(N)c3c2OCC3)CC1	inactive
CCOC(=O)C1=C(O)C(=O)N(Cc2ccccc2)C1	inactive
COc1c(O)cc2c(c1O)[C@@H]1O[C@H](CO)[C@@H](O)[C@H](O)[C@H]1OC2=O	inactive
C=C(c1ccc(C(=O)O)cc1)c1cc2c(cc1C)C(C)(C)CCC2(C)C	inactive
O=c1oc2cc(O)ccc2s1	inactive
CC(C)c1ccc2oc3nc(N)c(C(=O)O)cc3c(=O)c2c1	inactive
CCCCC(CC)COC(=O)C(C#N)=C(c1ccccc1)c1ccccc1 (stereo not given)	inactive
O=c1c(O)c(-c2cc(O)c(O)c(O)c2)oc2cc(O)cc(O)c12	inactive
CCCCN(CCCC)CCC(O)c1cc2c(Cl)cc(Cl)cc2c2cc(C(F)(F)F)ccc12 (stereo not given)	inactive
CCc1nc(N)nc(N)c1-c1ccc(Cl)cc1	inactive
CN(C)c1ccc(O)c2c1C[C@H]1C[C@H]3[C@H](N(C)C)C(=O)C(C(N)=O)=C(O)[C@@]3(O)C(=O)C1=C2O	inactive
Nc1nc(N)c(N=O)c(OCC2CCCCC2)n1	inactive
O=C(O)c1cccc(-c2noc(-c3ccccc3F)n2)c1	inactive
O=P(O)(O)C(O)(Cn1ccnc1)P(=O)(O)O	inactive
C[C@@H](c1ncncc1F)[C@](O)(Cn1cncn1)c1ccc(F)cc1F	inactive

SMILES	Potency
Cc1c(C(=O)NN2CCCCC2)nn(-c2ccc(Cl)cc2Cl)c1-c1ccc(Cl)cc1	inactive
CCN(CC)CCOc1ccc(Cc2ccccc2)cc1	inactive
CS(=O)(=O)OCCCCOS(C)(=O)=O	inactive
COc1cc2c(cc1OC)C1CC(=O)C(CC(C)C)CN1CC2 (stereo not given)	inactive
O=C(NC(Cc1cc(=O)[nH]c2ccccc12)C(=O)O)c1ccc(Cl)cc1 (stereo not given)	inactive
Cc1nc2n(c(=O)c1CCN1CCC(c3noc4cc(F)ccc34)CC1)CCCC2	inactive
COc1ccc(C2(C#N)CCC(C(=O)O)CC2)cc1OC1CCCC1 (stereo not given)	inactive
CCOC(=O)C1=C[C@@H](OC(CC)CC)[C@H](NC(C)=O)[C@@H](N)C1	inactive
CNC[C@@H](O)[C@@H](O)[C@H](O)[C@H](O)CO	inactive
O=C1NC(=O)C(c2ccccc2[N+](=O)[O-])=C1Nc1ccc(O)c(Cl)c1	inactive
C[C@]12CCC(=O)C=C1CC[C@@H]1[C@H]2[C@@H](O)C[C@@]2(C)[C@H]1CC[C@]2(O)C(=O)CO	inactive
NNc1nncc2ccccc12	inactive
CCOC(=O)C(C)Oc1cccc2c(=O)n(CC(=O)Nc3ccc4c(c3)OCCO4)ccc12 (stereo not given)	inactive
CC1=C(C)C(=O)C(C(CCCCCC(=O)O)c2ccccc2)=C(C)C1=O (stereo not given)	inactive
Cc1nc(-c2ccc(OCC(C)C)c(C#N)c2)sc1C(=O)O	inactive
CC(=O)NC[C@H]1CN(c2ccc(N3CCOCC3)c(F)c2)C(=O)O1	inactive
O=C(OC1C[C@H]2CC[C@@H](C1)[N+]21CCCC1)C(O)(c1ccccc1)c1ccccc1 (stereo not given in full)	inactive
Cc1ncc([N+](=O)[O-])n1CC(C)O (stereo not given)	inactive
O=C(O)c1cccnc1Nc1cccc(C(F)(F)F)c1	inactive
O=C(CS(=O)Cc1ccco1)NCC=CCOc1cc(CN2CCCCC2)ccn1 (stereo not given)	inactive
